# Screen size: about 7,900 compounds; about 400 (5.1%) showed an effect of 50% or more. This is one part of a sample in which strong results are shown more often than they occur.
# Molecular target: Parkinson's disease protein 7 (PARK7/DJ1) (human, UniProt Q99497)
# Test: primary screen, percent inhibition; read as competition with a fluorescent probe by fluorescence polarization; higher = more effect of the substance
# Conditions: 100 µM
# Method in brief: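 Fluorescence-polarization probe displacement (JYQ-107, 20 nM final, 2 h) after 2 h preincubation of PARK7 (0.2 μM final) with each fragment at 100 μM final. Read-out ex/em 480/520 nm; remaining activity derived from FP signal loss relative to reference controls.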
# Sequence of Parkinson's disease protein 7 (PARK7/DJ1) (Q99497 whole entry, looked up): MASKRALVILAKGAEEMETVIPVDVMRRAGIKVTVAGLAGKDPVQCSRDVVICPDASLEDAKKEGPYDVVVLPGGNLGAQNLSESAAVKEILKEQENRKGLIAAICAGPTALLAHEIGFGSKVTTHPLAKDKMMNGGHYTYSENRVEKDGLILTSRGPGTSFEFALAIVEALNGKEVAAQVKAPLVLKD
row,Structure (SMILES),Inhibition % [%]
1,O=C(CCl)Nc1ccc2c(c1)OC1(CCCC1)O2,78.4
2,Cc1ccc(S(=O)(=O)F)cc1,2.62
3,CC(=O)NCc1ccc(C(=O)CCl)cc1,77.1
4,O=C1SCCN1CN1CCC(c2ccccc2)CC1,11.7
5,O=C(C1CCOCC1)N1CCOC(CS(=O)(=O)F)C1 (stereo not drawn),13.3
6,O=S(=O)(c1cc(Cl)ccc1Cl)n1ccnc1,7.81
7,O=S(=O)(Oc1ccccc1C(F)(F)F)c1c[nH]cn1,10.4
8,Cc1cc(C(=O)CCl)c(C)n1C,72.1
9,O=C(CCl)c1cnc(N2CCCCC2)s1,8.03
10,O=C(C1CCOCC1)N1CCC(CS(=O)(=O)F)CC1,20.1
11,CC1(C)OB(c2cccc3c2CCO3)OC1(C)C,9.99
12,O=S(=O)(F)c1ccc(S(=O)(=O)Nc2ccncc2F)cc1,17.6
13,C=CC(=O)N1CCC(OC)C(C)C1 (stereo not drawn),4.37
14,CN(C(=O)CCl)c1nc2ccccc2s1,3.42
15,NC(=O)Cc1cc(=O)[nH]c(S)n1,52.6
16,O=C(CCCl)Nc1ccccc1,3.48
17,O=C(CCl)N1CCC(c2ccccc2)=N1,90.5
18,COC(=O)Cc1csc(NC(=O)CCl)n1,20.2

row,Structure (SMILES),Inhibition % [%]
1,C=CC(=O)N1CCC(C(=O)O)(c2ccccc2)CC1,2.37
2,O=C(O)c1coc(C(=O)CCl)c1,96.1
3,NC(=O)Nc1ccc(S(=O)(=O)F)cc1,18.9
4,O=C(CCl)c1ccc(F)cc1F,18.5
5,CC1CC1C(=O)N1CCC(CS(=O)(=O)F)CC1 (stereo not drawn),25.9
6,Cc1cc(NS(=O)(=O)C=Cc2ccccc2Cl)n(C)n1,8.51
7,C=CC(=O)NCC1CC2(CCC2)CO1 (stereo not drawn),5.74
8,C=CC(=O)N1CCSC2(CCC2)CC1,10.9
9,NC(=O)c1ccc(NC(=O)CCl)cc1,35.3
10,CC(c1ccccc1)C1CO1 (stereo not drawn),-0.54
11,Cc1ccc(CNC(=O)CCl)cc1,1
12,CCN(CC)S(=O)(=O)c1cccc(NC(=O)CCl)c1,22.5
13,C=CC(=O)NCc1ccc2c(c1)OCO2,11.2
14,N#Cc1cccnc1S,11.9
15,O=C(CCl)Nc1ccc(Br)cc1,70.1
16,CCN(c1ccc(C(F)(F)F)c(C#N)n1)C1CCOC1 (stereo not drawn),8.44
17,N#CC(=Cc1cccs1)C(N)=O,10.8
18,NC(=O)CN(C1CCCC1)S(=O)(=O)C=Cc1ccccc1,7.09
